Experiment [1] can be described thus: antimalarial activity against Dd2 strain (AID 2302;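 active = growth inhibition above 50% at the single 2 µM test dose, taken to imply half-maximal potency below 2 µM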;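 also: 0% = DMSO untreated growth and 100% = chloroquine plus artemisinin killed control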). The conditions noted are these: P. falciparum Dd2 in RBCs, LDH growth readout, 72 h; at 2 µM; hits give high values.
Experiment [2] is described as follows: human hepatoma cell viability loss – ATP luminescence, cytotoxicity control for P. falciparum antimalarial project, primary screen (AID 2303;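 active = inhibition above 50%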;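 also: 0% = DMSO wells and 100% = digitonin-killed cells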). The conditions noted are these: HepG2 viability, 24-48 h, at 10 µM, hits give high values.
The target in experiment [3] is L-lactate dehydrogenase (Plasmodium falciparum (isolate CDC / Honduras)) (UniProt Q27743). Put plainly: PfLDH activity inhibition – cell lysate, 3D7 strain, counter-screen for P. falciparum growth inhibition project (AID 2304).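 Also: 0% = vehicle and 100% = reference inhibitor.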 The following applies: P. falciparum 3D7 crude extract, LDH APAD/NBT absorbance; at 2 µM; hits give high values.
L-lactate dehydrogenase (Plasmodium falciparum (isolate CDC / Honduras)), sequence (Q27743 whole entry, looked up): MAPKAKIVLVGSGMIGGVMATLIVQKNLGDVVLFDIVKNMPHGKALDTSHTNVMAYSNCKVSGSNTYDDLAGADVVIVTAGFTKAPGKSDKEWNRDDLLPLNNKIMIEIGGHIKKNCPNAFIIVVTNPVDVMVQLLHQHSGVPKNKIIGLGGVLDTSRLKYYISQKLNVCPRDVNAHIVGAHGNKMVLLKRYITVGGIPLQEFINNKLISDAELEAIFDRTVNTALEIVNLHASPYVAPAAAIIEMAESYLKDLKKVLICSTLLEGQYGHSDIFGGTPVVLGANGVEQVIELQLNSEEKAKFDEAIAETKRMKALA
A short description of experiment [4]: inhibition of 3D7 malaria parasite growth – strain 3D7 (AID 2306).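 Also: 0% = DMSO wells and 100% = chloroquine plus artemisinin control wells.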 The following applies: P. falciparum 3D7 erythrocytic growth, LDH absorbance, 72 h; at 2 µM; hits give high values.
For experiment [5], the target named is Calcium-dependent protein kinase 1 (Plasmodium falciparum (isolate 3D7)) (UniProt P62344). Put plainly: PfCDPK1 kinase inhibitors, biochemical, TCAMS library (AID 1159585; cut-off not given, nearly all actives have IC50 up to about 0.98 µM;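 also: inhibitors leave more ATP so luminescence rises with inhibition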). The conditions noted are these: recombinant PfCDPK1, Kinase-Glo ATP depletion luminescence. (In Kinase-Glo more light means more ATP remaining.)
Calcium-dependent protein kinase 1 (Plasmodium falciparum (isolate 3D7)), sequence (P62344 whole entry, looked up): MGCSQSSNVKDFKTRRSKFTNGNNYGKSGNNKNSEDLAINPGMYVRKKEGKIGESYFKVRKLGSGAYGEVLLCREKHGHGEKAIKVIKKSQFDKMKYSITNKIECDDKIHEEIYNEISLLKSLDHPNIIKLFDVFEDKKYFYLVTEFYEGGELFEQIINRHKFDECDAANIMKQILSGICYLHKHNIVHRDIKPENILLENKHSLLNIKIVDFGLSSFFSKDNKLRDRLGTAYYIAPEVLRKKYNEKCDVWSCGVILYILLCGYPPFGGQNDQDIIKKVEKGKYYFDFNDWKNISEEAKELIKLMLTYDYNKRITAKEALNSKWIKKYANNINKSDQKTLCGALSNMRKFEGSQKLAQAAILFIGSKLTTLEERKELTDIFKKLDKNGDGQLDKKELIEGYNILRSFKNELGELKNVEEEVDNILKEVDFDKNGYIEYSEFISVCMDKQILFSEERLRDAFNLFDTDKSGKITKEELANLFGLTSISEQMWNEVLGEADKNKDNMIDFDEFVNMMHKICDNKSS
For experiment [6], the target named is Plasmodium falciparum protein kinase 6 (PK6, PF3D7_1337100) (UniProt Q8IDW1). Put plainly: PfPK6 kinase inhibitors, biochemical, TCAMS library (AID 1159586). The following applies: recombinant PfPK6, Kinase-Glo ATP depletion luminescence.
Plasmodium falciparum protein kinase 6 (PK6, PF3D7_1337100), sequence (Q8IDW1 1-305): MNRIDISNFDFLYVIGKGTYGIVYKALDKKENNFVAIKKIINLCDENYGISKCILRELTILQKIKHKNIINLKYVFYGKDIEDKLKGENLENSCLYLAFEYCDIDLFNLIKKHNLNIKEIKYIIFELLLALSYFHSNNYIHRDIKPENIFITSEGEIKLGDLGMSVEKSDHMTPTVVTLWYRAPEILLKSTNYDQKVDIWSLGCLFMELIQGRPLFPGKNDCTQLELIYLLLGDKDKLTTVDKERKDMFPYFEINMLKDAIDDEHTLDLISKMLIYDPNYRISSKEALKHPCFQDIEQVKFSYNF
Experiment [7] addresses Protein kinase 7 (PK7), Plasmodium falciparum 3D7 (PF3D7_0213400) (UniProt Q7YTF7). Put plainly: inhibition of Plasmodium PK7 catalytic activity – biochemical, TCAMS antimalarial set, Kinase-Glo luminescence (AID 1159587). The following applies: recombinant PfPK7, Kinase-Glo ATP depletion luminescence.
Experiment [8] concerns the target Calcium-dependent protein kinase 4 (Plasmodium falciparum (isolate 3D7)) (UniProt Q8IBS5). Put plainly: PfCDPK4 kinase inhibitors, biochemical, TCAMS library (AID 1159588; cut-off not given, nearly all actives have IC50 up to about 0.91 µM). The following applies: recombinant PfCDPK4, Kinase-Glo ATP depletion luminescence.

Our source for the growth inhibition, inhibition and outcome values is PubChem BioAssay.

The inhibition is the change of the read-out against control, counted positive when it falls.

Values without a mark were called inactive. For part of these data: Results with a measured potency or affinity are listed apart. Activity calls are given as the source filed them. Unless noted, no rule for the calls is given here.

Calcium-dependent protein kinase 4 (Plasmodium falciparum (isolate 3D7)), sequence (Q8IBS5 whole entry, looked up): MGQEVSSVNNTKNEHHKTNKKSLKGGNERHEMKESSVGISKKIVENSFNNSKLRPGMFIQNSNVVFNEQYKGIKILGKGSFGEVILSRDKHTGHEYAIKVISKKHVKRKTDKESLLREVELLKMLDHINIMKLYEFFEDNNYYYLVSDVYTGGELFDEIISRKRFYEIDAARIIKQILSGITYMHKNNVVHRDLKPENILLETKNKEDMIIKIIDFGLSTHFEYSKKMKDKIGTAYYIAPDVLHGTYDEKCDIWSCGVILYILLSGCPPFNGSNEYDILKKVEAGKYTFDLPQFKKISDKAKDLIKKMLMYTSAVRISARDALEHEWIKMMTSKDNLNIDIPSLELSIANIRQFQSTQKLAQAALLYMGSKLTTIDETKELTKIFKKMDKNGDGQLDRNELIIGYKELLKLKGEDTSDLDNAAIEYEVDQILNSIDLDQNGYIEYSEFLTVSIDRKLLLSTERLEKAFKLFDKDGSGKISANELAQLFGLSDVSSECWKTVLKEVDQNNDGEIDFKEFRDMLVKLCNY
Protein kinase 7 (PK7), Plasmodium falciparum 3D7 (PF3D7_0213400), sequence (Q7YTF7 1-343): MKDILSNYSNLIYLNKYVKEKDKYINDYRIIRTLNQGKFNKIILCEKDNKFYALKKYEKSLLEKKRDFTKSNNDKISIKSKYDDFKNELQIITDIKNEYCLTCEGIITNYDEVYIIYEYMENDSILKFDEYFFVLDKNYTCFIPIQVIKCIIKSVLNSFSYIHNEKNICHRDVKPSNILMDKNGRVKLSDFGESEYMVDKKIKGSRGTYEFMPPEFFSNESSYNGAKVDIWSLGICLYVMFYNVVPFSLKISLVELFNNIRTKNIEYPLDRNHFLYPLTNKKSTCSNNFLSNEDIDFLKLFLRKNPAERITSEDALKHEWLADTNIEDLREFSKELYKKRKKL

As for `O=C(c1cccc(Br)c1)N1CCN(c2ccc([N+](=O)[O-])c(NC3CC3)c2)CC1`, the growth inhibition in experiment [1] was 100% (active); in experiment [4], 99% (active). Besides, the results for the inhibition in experiment [2] and in experiment [3] were 5% and 3%, respectively. For the same compound, the result in experiment [5], in experiment [6], in experiment [7] and in experiment [8] was inactive.
On to `COc1ccc2c(NN=Cc3cccc(Cl)c3)ccnc2c1`, for which the growth inhibition in experiment [1] is 94% (active); in experiment [4] it was 101% (active). Further, the inhibition in experiment [2] was 32%; in experiment [3], -3%. Further, the result in experiment [5], in experiment [6], in experiment [7] and in experiment [8] was inactive.
Consider `CCCN(CCC)C(C)CCC(C)Nc1c2ccc(Cl)cc2nc2ccc(OC)cc12` (configuration not stated), for which the growth inhibition in experiment [1] was 99% (active); in experiment [4] it was 101% (active). Besides, the figures for the inhibition in experiment [2] and in experiment [3] were 41% and 3%, respectively. Moreover, the outcome in experiment [5], in experiment [6], in experiment [7] and in experiment [8] was inactive.
For `COc1ccccc1C1CCN(C2CCC(NC(=O)c3cc(-c4ccc(Cl)cc4)cs3)CC2)CC1` (configuration not stated), the growth inhibition was 100% (active) in experiment [1] and 101% (active) in experiment [4]. Besides, the inhibition is 61% (active) in experiment [2] and -1% in experiment [3]. In addition, the result in experiment [5], in experiment [6], in experiment [7] and in experiment [8] was inactive.
As for `COc1cccc(CCNCc2ccc(-c3cccc(CNC4CCCC4)c3)cc2)c1`, the growth inhibition in experiment [1] is 45%; in experiment [4], 101% (active). The inhibition in experiment [2] is 14%; in experiment [3], -4%. The result in experiment [5], in experiment [6], in experiment [7] and in experiment [8] was inactive.
Regarding `O=C(CCc1ccccc1)N[C@H](Cc1c[nH]c2ccccc12)C(=O)N1CCC(NCc2ccc3c(c2)Cc2ccccc2-3)CC1`, the growth inhibition is 8% in experiment [1] and 92% (active) in experiment [4]. Also, the inhibition in experiment [2] is 53% (active); in experiment [3] it was -6%. Moreover, the result in experiment [5], in experiment [6], in experiment [7] and in experiment [8] was inactive.
Consider `COc1cccc2c(NN=Cc3cccc(F)c3)ccnc12`, for which the growth inhibition in experiment [1] was 44%; in experiment [4], 99% (active). Besides, the figures for the inhibition in experiment [2] and in experiment [3] were 12% and 5%, respectively. For the same compound, the result in experiment [5], in experiment [6], in experiment [7] and in experiment [8] was inactive.
On to `CC(C)CCNCc1c(O)ccc2ccccc12`, for which the growth inhibition is 51% (active) in experiment [1] and 95% (active) in experiment [4]. Moreover, the inhibition is 9% in experiment [2] and 2% in experiment [3]. The result in experiment [5], in experiment [6], in experiment [7] and in experiment [8] was inactive.
Take `O=C(Nc1ccc(-c2cccc(-c3nc4ccc(C(F)(F)F)cc4[nH]3)c2)cc1)c1csnn1`: the growth inhibition in experiment [1] is 25%; in experiment [4], 98% (active). The inhibition was 42% in experiment [2] and -2% in experiment [3]. Also, the outcome in experiment [5], in experiment [6], in experiment [7] and in experiment [8] was inactive.
With `Nc1nc(N)c2cc(Sc3ccc4ccccc4c3)ccc2n1`, the growth inhibition in experiment [1] is 92% (active); in experiment [4], 95% (active). For the same compound, the inhibition is 66% (active) in experiment [2] and 0% in experiment [3]. Besides, the outcome in experiment [5], in experiment [6], in experiment [7] and in experiment [8] was inactive.
`CN(C)CCN(C)Cc1ccc(-c2ccc3c(Nc4ccc(Oc5ccccn5)cc4)ccnc3c2)o1`: the growth inhibition in experiment [1] and in experiment [4] was 100% (active) in each case. Also, the inhibition was 16% in experiment [2] and 6% in experiment [3]. Also, the result in experiment [5], in experiment [6], in experiment [7] and in experiment [8] was inactive.
As to `Cc1cccc2[nH]c(-c3ccc(-c4ccc(NC(=O)Nc5ccc(Cl)cc5)cc4)s3)nc12`, the growth inhibition in experiment [1] was 100% (active); in experiment [4], 101% (active). The inhibition in experiment [2] was 78% (active); in experiment [3] it was 7%. Besides, the outcome in experiment [5], in experiment [6], in experiment [7] and in experiment [8] was inactive.
Consider `COc1cc(CN2CCC(N3CCc4cc(NC(=O)c5cc(C)on5)ccc43)C2)ccc1F` (configuration not stated), for which the growth inhibition in experiment [1] was 96% (active); in experiment [4], 91% (active). Moreover, the figures for the inhibition in experiment [2] and in experiment [3] were 1% and 0%, respectively. The outcome in experiment [5], in experiment [6], in experiment [7] and in experiment [8] was inactive.
For `Cc1ccc2nc(-c3ccc(C=CC(=O)NC4CCN(Cc5ccccc5)CC4)cc3)[nH]c2c1`, the growth inhibition was 92% (active) in experiment [1] and 101% (active) in experiment [4]. Besides, the inhibition in experiment [2] was 9%; in experiment [3] it was -1%. Further, the result in experiment [5], in experiment [6], in experiment [7] and in experiment [8] was inactive.
As to `NCc1ccc(CNCc2cccc(-c3cccc(-c4nc5ccc(F)cc5[nH]4)c3)c2)cc1`, the values for the growth inhibition in experiment [1] and in experiment [4] were 34% and 101% (active), respectively. In addition, the inhibition in experiment [2] is 15%; in experiment [3] it was -2%. In addition, the result in experiment [5], in experiment [6], in experiment [7] and in experiment [8] was inactive.
In the case of `CN(C)CCOC(=O)C1(O)CCC2CC1C2(C)C` (configuration not stated), the results for the growth inhibition in experiment [1] and in experiment [4] were -5% and 95% (active), respectively. Further, the inhibition in experiment [2] is 10%; in experiment [3], -9%. Further, the outcome in experiment [5], in experiment [6], in experiment [7] and in experiment [8] was inactive.
For the compound `Cc1ccc(-c2noc(COc3ccccc3C(=O)NC3CCCC3)n2)cc1`, the growth inhibition in experiment [1] is 92% (active); in experiment [4] it was 89% (active). The inhibition in experiment [2] is 9%; in experiment [3] it was -4%. Moreover, the outcome in experiment [5], in experiment [6], in experiment [7] and in experiment [8] was inactive.
`CCCN(CCCCCCNCCc1ccc(Cl)cc1)CCc1ccc(O)c(O)c1`: the growth inhibition is 11% in experiment [1] and 91% (active) in experiment [4]. Further, the figures for the inhibition in experiment [2] and in experiment [3] were 26% and -3%, respectively. Moreover, the result in experiment [5], in experiment [6], in experiment [7] and in experiment [8] was inactive.
As for `Cc1cc(-c2nc3cncc(-c4cccc(CN5CCCC5Cc5cccnc5)c4)c3n2C)nn1C` (configuration not stated), the growth inhibition in experiment [1] was 73% (active); in experiment [4] it was 83% (active). Also, the inhibition in experiment [2] was -7%; in experiment [3] it was -1%. For the same compound, the outcome in experiment [5], in experiment [6], in experiment [7] and in experiment [8] was inactive.
Turning to `O=C(Nc1cccc(CN2CCCN(CC3CCCCC3)CC2)c1)c1ccc(Cl)c(Cl)c1`, the growth inhibition in experiment [1] was 15%; in experiment [4], 91% (active). In addition, the inhibition is 39% in experiment [2] and 7% in experiment [3]. Also, the result in experiment [5], in experiment [6], in experiment [7] and in experiment [8] was inactive.
`C[C@@H]1CN(c2cccc3c2nc(-c2cncc(C#N)c2)n3CCNCc2ccccc2)C[C@H](C)O1`: the growth inhibition in experiment [1] was 9%; in experiment [4], 83% (active). The inhibition is -5% in experiment [2] and 5% in experiment [3]. Also, the result in experiment [5], in experiment [6], in experiment [7] and in experiment [8] was inactive.
Regarding `C[C@@H](C(=O)N1CCOCC1)N1CC[C@H](NS(=O)(=O)c2ccc3ccnc(N)c3c2)C1=O`, the growth inhibition in experiment [1] is 61% (active); in experiment [4], 84% (active). The inhibition in experiment [2] is -6%; in experiment [3], -4%. The outcome in experiment [5], in experiment [6], in experiment [7] and in experiment [8] was inactive.
Consider `CCn1c(Cc2ccccc2)nnc1Sc1ccc([N+](=O)[O-])c(C#N)c1`, for which the growth inhibition in experiment [1] is 72% (active); in experiment [4], 93% (active). The inhibition is 8% in experiment [2] and -5% in experiment [3]. Moreover, the outcome in experiment [5], in experiment [6], in experiment [7] and in experiment [8] was inactive.
Consider `O=C(Nc1ccccc1)c1cccc(Nc2nccc(Nc3ccc(Oc4ccccc4)cc3)n2)c1`, for which the growth inhibition is 11% in experiment [1] and 98% (active) in experiment [4]. The results for the inhibition in experiment [2] and in experiment [3] were 6% and -1%, respectively. Also, the outcome in experiment [5], in experiment [6], in experiment [7] and in experiment [8] was inactive.
